Experimental findings from ChEMBL document CHEMBL1201862, “PubChem BioAssay data set” (2004) are described below.

Among all 400,000 compounds or so, about 2,100 (0.53%) were called active. Another 14% or so got no clear call; they are omitted. The sample holds actives, similar compounds and a random draw of the others, so the mix is not that of the screen. No rule for the calls is given here.

For the test, the target named is Ataxin-2 (Homo sapiens) (UniProt Q99700). Put plainly: qHTS for Inhibitors of ATXN expression. In kind it is functional. Background: qHTS replaces the single test concentration by a dilution series.
Chain of Ataxin-2 (Homo sapiens) (Q99700 whole entry): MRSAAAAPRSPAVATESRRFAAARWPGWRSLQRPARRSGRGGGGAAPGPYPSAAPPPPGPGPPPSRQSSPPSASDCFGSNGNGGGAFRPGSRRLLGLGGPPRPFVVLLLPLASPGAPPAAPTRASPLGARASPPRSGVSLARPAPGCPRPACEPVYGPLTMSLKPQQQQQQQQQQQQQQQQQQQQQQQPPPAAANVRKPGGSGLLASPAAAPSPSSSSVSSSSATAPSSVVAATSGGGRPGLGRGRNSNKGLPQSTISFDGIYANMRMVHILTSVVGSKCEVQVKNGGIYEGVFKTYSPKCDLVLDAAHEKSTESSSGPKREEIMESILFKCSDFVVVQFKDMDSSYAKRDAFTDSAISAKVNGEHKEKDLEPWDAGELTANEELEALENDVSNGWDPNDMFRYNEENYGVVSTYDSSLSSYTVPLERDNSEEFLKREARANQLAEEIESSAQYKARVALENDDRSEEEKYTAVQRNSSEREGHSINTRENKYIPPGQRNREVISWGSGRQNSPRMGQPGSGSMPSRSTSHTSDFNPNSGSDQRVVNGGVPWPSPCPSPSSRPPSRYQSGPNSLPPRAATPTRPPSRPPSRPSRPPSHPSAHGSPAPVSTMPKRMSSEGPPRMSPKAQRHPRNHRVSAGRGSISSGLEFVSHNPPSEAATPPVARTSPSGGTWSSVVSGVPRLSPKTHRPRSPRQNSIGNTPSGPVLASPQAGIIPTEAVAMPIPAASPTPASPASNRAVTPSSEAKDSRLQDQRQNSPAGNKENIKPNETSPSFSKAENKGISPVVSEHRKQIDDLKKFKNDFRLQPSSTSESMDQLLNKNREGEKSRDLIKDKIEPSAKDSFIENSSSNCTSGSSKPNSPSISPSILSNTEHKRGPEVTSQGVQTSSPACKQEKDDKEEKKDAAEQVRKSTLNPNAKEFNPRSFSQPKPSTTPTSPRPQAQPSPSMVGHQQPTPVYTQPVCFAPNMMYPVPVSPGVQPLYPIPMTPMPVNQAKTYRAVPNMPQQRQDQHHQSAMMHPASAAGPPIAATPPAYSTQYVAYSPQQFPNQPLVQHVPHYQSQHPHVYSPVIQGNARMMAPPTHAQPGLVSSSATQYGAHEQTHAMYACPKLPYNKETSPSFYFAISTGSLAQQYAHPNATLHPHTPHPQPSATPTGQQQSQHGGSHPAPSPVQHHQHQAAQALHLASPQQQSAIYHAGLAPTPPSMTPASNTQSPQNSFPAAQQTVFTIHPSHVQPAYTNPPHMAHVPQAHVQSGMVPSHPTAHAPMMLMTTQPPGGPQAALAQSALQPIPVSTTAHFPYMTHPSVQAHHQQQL
As to `CCN(CC)S(=O)(=O)c1cc([N+](=O)[O-])ccc1NNC(=O)Nc1ccc(Cl)c(Cl)c1`, the Potency was 39.8 µM (active).

`CCCn1c(=N)c(C#N)cc2c(=O)n3ccccc3nc21`: the Potency result was “inactive”.

In the case of `CCOCCCn1c(=N)c(C(=O)NCCN2CCOCC2)cc2c(=O)n3cccc(C)c3nc21`, the Potency entry is “inactive”.

For `CCOCCn1c(CN2CCCC(C)C2)nc2c1c(=O)n(C)c(=O)n2C` (centres undefined), the Potency entry is “inactive”.

With `Cc1ccc(C(=O)N2N=C(c3ccc(Br)cc3)CC2c2ccccc2O)cc1` (centres undefined), the Potency was 42.3 µM (active).

`C=CC[C@H](CC(=O)N(CCO)Cc1ccccc1)C(=O)N[C@@H](COC(=O)[C@@H](CC=C)CC(=O)OC(C)(C)C)Cc1c[nH]c2ccccc12`: the Potency was 25.1 µM (active).

As for `Cn1nc(NC(=O)C(F)(F)F)c2ncc(-c3ccc(Cl)cc3)nc21`, the Potency result is “inactive”.

Regarding `NC(=O)c1nsc(C(=O)N(Cc2cccnc2)C(C(=O)NC2CCCC2)c2ccc(F)cc2)c1N` (centres undefined), the Potency result is “inactive”.

Take `O=C1c2cccnc2C(=O)N1Cc1ccc(F)cc1S(=O)(=O)NCc1ccco1`: the Potency entry is “inactive”.

Take `Cc1ccccc1CN1CCN(Cc2cc3ccccc3o2)CC1CCO` (centres undefined): the Potency is 8.44 µM (active).

`Cc1cc2nc3ccc(N(C)C)cc3nc2cc1N`: the Potency was 25.1 µM (active).

As to `C=C1C(=O)OC2C1CCC(C)=CCCC1(C)OC21` (centres undefined), the Potency was 22.4 µM (active).

`COc1ccc(OC)c(C2CC(=O)N3CN(c4ccccc4F)CSC3=C2C#N)c1` (centres undefined): the Potency entry was “inactive”.

On to `CCn1c(=N)c(C(=O)NCc2cccnc2)cc2c(=O)n3cc(C)ccc3nc21`, for which the Potency result is “inactive”.

In the case of `COc1ccc(C(=O)OCc2ccc(C)cc2)cc1S(=O)(=O)N1CCOCC1`, the Potency entry is “inactive”.

For `Nc1ccc2[nH]c(-c3ccc(-c4nc5cc(N)ccc5[nH]4)cc3)nc2c1`, the Potency result was “inactive”.

As for `CCN(CC)c1ccc(/C=C/c2cc(-c3ccccc3)c3ccccc3n2)cc1`, the Potency result is “inactive”.

As to `Fc1ccc(NC(=S)N2CCSC2c2cccs2)cc1` (centres undefined), the Potency entry is “inactive”.

On to `c1cncc(-c2nc(N3CCOCC3)c3c4c(sc3n2)CCC4)c1`, for which the Potency result is “inactive”.

On to `Cc1cccc(OC(=O)c2ccc3c(=O)n4c(nc3c2)CCC4)c1`, for which the Potency result was “inactive”.

For `COc1ccccc1-c1ccc(/C=C2\C=CC(=O)O2)o1`, the Potency result was “inactive”.

For the compound `O=C(c1ccc(F)cc1)C1CCN(C(=O)c2ccccc2F)CC1`, the Potency result was “inactive”.

Turning to `CN(C(=O)CSc1nnc(-c2cccs2)n1N)c1ccccc1`, the Potency entry is “inactive”.

Regarding `COc1cc(C(=O)Nc2ccc(Br)cc2C(=O)c2cc(OC)c(OC)c(OC)c2)cc(OC)c1OC`, the Potency result was “inactive”.

Consider `CC(=O)Nc1ccc2c3c(cccc13)C(=O)N(c1ccccc1)C2=O`, for which the Potency result is “inactive”.

Consider `O=C1c2ccccc2C(Nc2ccc(Cl)cn2)N1c1cccnc1` (centres undefined), for which the Potency result was “inactive”.

For the compound `O=C(Cc1ccccc1)Nc1ncccc1Cl`, the Potency entry was “inactive”.

Regarding `C[C@H]1CN([C@@H](C)CO)S(=O)(=O)c2ccc(Br)cc2O[C@@H]1CN(C)Cc1cccc(F)c1`, the Potency is 25.1 µM (active).

Take `C#CCN1C(=O)S/C(=C\c2cc3c(cc2OC)OCO3)C1=O`: the Potency result was “inactive”.

`COc1ccc2c(Sc3ccc(Cl)cc3)c(C(=O)NCCCN3CCCCC3)[nH]c2c1`: the Potency was 39.8 µM (active).

On to `CC(C)CC(N)c1csc(Nc2cc(Oc3ccccc3)ncn2)n1` (centres undefined), for which the Potency was 39.8 µM (active).

For the compound `CC(NC(=O)C12CC3CC(CC(C3)C1)C2)C(=O)N/N=C/C1=C(N2CCOCC2)C(=C\c2ccccc2)/CC1` (centres undefined), the Potency result was “inactive”.

For `Cc1ccc(NC(=O)CNc2ccccc2CN(C)C2CCCCC2)cc1`, the Potency entry is “inactive”.

Consider `Cc1cc2nc3c(=O)n(CCc4ccccc4)c(=O)[nH]c3nc2cc1N`, for which the Potency result is “inactive”.

Consider `Cc1ccc(NC(=O)COC(=O)CSC(=S)N2CCOCC2)cc1`, for which the Potency result is “inactive”.

Regarding `NC(=O)c1sc2nnc(-c3ccccc3)c(-c3ccccc3)c2c1N`, the Potency entry was “inactive”.

`COc1ccc(N2C(=O)CC(NNc3ncc(Cl)cc3Cl)C2=O)cc1` (centres undefined): the Potency result was “inactive”.

Take `O=C(CN1C(=O)c2ccc([N+](=O)[O-])cc2C1=O)NCc1ccco1`: the Potency entry was “inactive”.

Take `CNC(=O)/C(C#N)=C/c1c(N2CCN(c3ccccc3)CC2)nc2c(C)cccn2c1=O`: the Potency result was “inactive”.

As for `N#Cc1ccc(C(=O)CSc2nnc(O)n2-c2cccnc2)cc1`, the Potency result is “inactive”.

With `CC(=O)Nc1cc(-c2ccc(N3CCN(C)CC3)cc2)cn2c(-c3ccc(F)c(Cl)c3)cnc12`, the Potency was 35.5 µM (active).

Regarding `COc1ccccc1NS(=O)(=O)c1cccc(NC(=O)Nc2cccc(Cl)c2)c1`, the Potency is 44.7 µM (active).

For `CN(C)CC(CCC(CN(C)C)C(O)(c1ccccc1)c1ccccc1)C(O)(c1ccccc1)c1ccccc1` (centres undefined), the Potency is 28.2 µM (active).

In the case of `CCC1Cc2c(nc(N)c3c(N)nc(N4CCCCC4)c(C#N)c23)O1` (centres undefined), the Potency result is “inactive”.

On to `O=C(CSc1nccc(-c2cccs2)n1)Nc1cccc(Cl)c1Cl`, for which the Potency result was “inactive”.

As to `c1ccc2c(Nc3ccc(N4CCOCC4)cc3)nc(N3CCOCC3)nc2c1`, the Potency result was “inactive”.

On to `CCOC(=O)c1c(C)[nH]c(C)c1C(=O)COC(=O)c1ccc([N+](=O)[O-])s1`, for which the Potency result was “inactive”.

For the compound `N#Cc1cc2c(=O)n3ccccc3nc2n(-c2ccc(Cl)cc2)c1=O`, the Potency result is “inactive”.

Turning to `CC[C@@]1(c2ccccc2OC)ON(c2ccccc2C(F)(F)F)C1=O`, the Potency is 22.4 µM (active).

Regarding `CCCn1nc(-c2ccccc2)c2nc3ccccc3nc21`, the Potency result is “inactive”.

With `O=C(CCCCCn1c(=S)[nH]c2ccc(N3CCOCC3)cc2c1=O)NC1CCN(Cc2ccccc2)CC1`, the Potency entry is “inactive”.

`CC1CCCN(Cc2c(O)ccc3c2O/C(=C\c2ccco2)C3=O)C1` (centres undefined): the Potency result is “inactive”.

For the compound `O=C(CCl)Nc1cccc(S(=O)(=O)NC2=NCCC2)c1`, the Potency was 12.6 µM (active).

On to `Cc1ccc(-c2nc3ncccc3o2)cc1N`, for which the Potency result was “inactive”.

On to `CC(Sc1nc[nH]n1)C(=O)Nc1cc(C(F)(F)F)ccc1Cl` (centres undefined), for which the Potency entry is “inactive”.

As for `COc1ccc(C(=O)NCCNc2nc3ccc(C)cc3cc2C#N)cc1OC`, the Potency result is “inactive”.

Turning to `COc1ccc(C(C(=O)NC2CCCCC2)N(C(=O)CCl)c2ccc(C)cc2)cc1` (centres undefined), the Potency is 7.08 µM (active).

Turning to `COc1ccc(C2=NN(C(=O)c3ccccc3)C(c3ccc(OC)c(OC)c3)C2)c(O)c1` (centres undefined), the Potency entry was “inactive”.

For the compound `Cc1ccc(Sc2c([N+](=O)[O-])c(=O)n(C)c3ccccc23)cc1`, the Potency was 28.2 µM (active).

Consider `CCOC(=O)c1cc2c(=O)n3ccccc3nc2n(C(C)C)/c1=N/C(=O)c1c(-c2ccccc2Cl)noc1C`, for which the Potency result was “inactive”.

Consider `Cc1cccc(N2CCN(C(=O)Cc3ccccc3[N+](=O)[O-])CC2)c1C`, for which the Potency entry is “inactive”.

For the compound `O=C(c1cccc(Cl)c1)N1CCC(=O)N(C(COCc2cccc(Cl)c2)Cc2ccccc2)CC1` (centres undefined), the Potency is 35.5 µM (active).

`COc1ccc(C[C@@H]2OC3(C=CC(=O)C=C3)O[C@H]2Cc2ccc(OC)cc2)cc1`: the Potency was 3.98 µM (active).

With `CC1CC(Nc2ccccc2)c2ccccc2N1C(=O)c1ccncc1` (centres undefined), the Potency result was “inactive”.
